Unmarked numbers belong to inactive results.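 Rule for the calls, unless noted: active = inhibition over a set limit, the all-compound mean plus 3 SD, in both replicate runs; inconclusive = over that limit in just one replicate run; inactive = at or under that limit in both runs.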
assay: inhibitors of the yeast RAM network, pilot screen, dse1pr::URA3 reporter, 5-FOA selection (AID 869);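 note: 0% = DMSO wells with no growth and 100% = 10 µM 1-NA-PP1 with full growth; RAM network block rescues cells from 5-FOA so hits raise OD615 growth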; settings: S. cerevisiae dse1pr::URA3 5-FOA growth, OD615, 2 d; at 10 µM; active compounds read high; strain carries analog-sensitive mutant Cbk1 kinase

Point of comparison: `CN=C1SC(CC(=O)Nc2ccccc2F)C(=O)N1C` (stereo not given), inhibition 1.99%. Against it:
- COc1ccc(-c2noc(-c3ccccc3F)n2)cc1 — lower, 0.965%
- CCOC(=O)N1CCN(C(=O)C(C)(C)Oc2ccc(Cl)cc2)CC1 — lower, 0.28%
- CCOc1ccc(C2CC(c3ccc(CC)cc3)Nc3nc(N)nn32)cc1 (stereo not given) — lower, 0.69%
- O=C(Cn1cc2c(n1)CCCCC2)NCc1ccccn1 — higher, 3.27%
- O=C(Nc1ccc(Cl)cn1)c1cccc(F)c1 — lower, 0.27%
- CCCn1c(C(O)c2ccc3c(c2)OCO3)nc2ccccc21 (stereo not given) — higher, 2.31%
- COc1ccc(-n2nc3c(c2NC(=O)c2ccc(Br)cc2)CS(=O)C3)cc1 (stereo not given) — lower, 0.805%
- CC1CCCCN1c1nnc(NC(=O)Cn2c(=O)oc3ccccc32)s1 (stereo not given) — lower, -0.575%
- Cc1ncc(CO)c2cc(S(=O)(=O)c3ccc(F)cc3)c(=O)oc12 — lower, 0.14%
- COc1ccc(C/C(N)=N/n2cnnc2)cc1 — lower, 0.64%
- Cc1cc(C)cc(N(CC(=O)N2CCN(Cc3ccccc3)CC2)S(=O)(=O)c2c(C)noc2C)c1 — lower, 1.84%
- COc1ccccc1NC(=O)Cn1cnc2c(oc3ccccc32)c1=O — lower, 1.6%
- O=C1CCCC2=C1C1(O)C(=O)c3ccccc3C1(O)O2 (stereo not given) — lower, 1.28%
- Cc1cc(C)c(NC(=O)C(C)(C)C)c(Cl)c1 — lower, 1.72%
- Cc1c(NC(=O)Oc2ccccc2)sc(=S)n1C — lower, 1.32%
- O=C(c1ccc(CN2CCOCC2)cc1)N1CCN(Cc2ccccc2)CC1 — lower, 0.83%
- Cc1cccc(N(C)c2cc(C)nc3ncnn23)c1 — lower, 0.99%
- Cc1oc2cc(O)ccc2c(=O)c1N1C(=O)c2ccccc2C1=O — lower, 1.11%
- Cc1ccc(C2CC(c3ccc(F)cc3)Nc3nc(N)nn32)cc1 (stereo not given) — lower, 0.25%
- CCOC(=O)c1c(C)n(C)c2cc(Br)c(C(=O)OC)cc12 — the same, 1.99%
- COc1ccc(N(CC(=O)NCc2ccco2)S(=O)(=O)c2c(C)nn(C)c2C)cc1 — lower, 0.185%
- CC1CCC(NC(=O)CC2Oc3ccccc3NC2=O)CC1 (stereo not given) — higher, 2.69%
- COc1ccccc1N1CCN(C(=O)c2cc3cc(Br)ccc3oc2=O)CC1 — higher, 2.47%
- O=C(NC1CCCCCC1)C1CCN(S(=O)(=O)c2cccc3cccnc23)CC1 — lower, -0.605%
- CCOc1ccc2[nH]c(C)c(CN3CCOCC3)c(=O)c2c1 — lower, 1.96%
- COc1ccc(OC)c(CCNC(=O)C2CCN(c3nnc(-n4cccc4)s3)CC2)c1 — higher, 4.26%
- CN1C(=O)C(O)(CC(=O)c2cccnc2)c2ccccc21 (stereo not given) — higher, 2.05%
- COc1ccc(C2C(C(=O)NCC3CCCO3)c3cc(OC)c(OC)cc3C(=O)N2C)cc1OC (stereo not given) — lower, 1.46%
- Cc1cc(OCC(=O)Nc2cc(-c3nn4c(C)nnc4s3)ccc2C)ccc1Cl — higher, 2.49%
- Cc1ccccc1-n1c(Cn2c(=O)sc3ccccc32)nnc1SCC(=O)Nc1nccs1 — higher, 2.25%
- CCSc1nnc(NC(=O)CSc2nc3c(c(=O)n2CCOC)SC(C)C3)s1 (stereo not given) — higher, 2.09%
- CCCc1cc(=O)oc2cc3occ(C)c3cc12 — lower, 1.23%
- COc1ccc(OC)c(CN2CCN(c3ccccc3OC)CC2)c1 — lower, 1.86%
- CC(C)(C)OC(=O)N1CCC(C(N)=O)CC1 — lower, 0.535%
- CC1=C(C(N)=O)C(c2ccccn2)n2nc(SCc3ccccc3Cl)nc2N1 (stereo not given) — lower, 1.04%
- COc1cc(C2NC(=O)NC(C)=C2C(=O)OC2CCCCC2)cc(Br)c1O (stereo not given) — lower, 0.33%
- CC1CCCN(C(=O)c2ccc3c(c2)C(=O)N(CCC2=CCCCC2)C3=O)C1 (stereo not given) — lower, 0.28%
- COc1ccc(N2CSC3=C(C#N)C(c4cccc(OC)c4OC)CC(=O)N3C2)cc1 (stereo not given) — lower, 1.48%
- COC(=O)C1C2C=CC3(CN(C(C)C)C(=O)C13)O2 (stereo not given) — lower, -0.215%

assay: RAM signaling pathway blockade in yeast – S. cerevisiae, Pdr1DBD-CYC8 efflux-inhibited sensitized strain, primary screen (AID 1298;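 active = RAM network inhibition above 8.4% in each of two replicates, 3 SD over the compound average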;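 note: 0% = DMSO untreated cells without growth and 100% = 10 µM 1-NA-PP1 full growth; higher means more yeast growth rescued from 5-FOA killing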); settings: S. cerevisiae cbk1-as DSE1-URA3 strain, 5-FOA growth OD615, 2 d; at 50 µM; active compounds read high

Point of comparison: `CCOc1ccc2[nH]c(C)c(CN3CCOCC3)c(=O)c2c1`, RAM network inhibition 2.56%. Against it:
- COc1ccc(-c2noc(-c3ccccc3F)n2)cc1 — higher, 4.28%
- CCOC(=O)N1CCN(C(=O)C(C)(C)Oc2ccc(Cl)cc2)CC1 — higher, 3.09%
- CCOc1ccc(C2CC(c3ccc(CC)cc3)Nc3nc(N)nn32)cc1 (stereo not given) — higher, 8.15%
- O=C(Cn1cc2c(n1)CCCCC2)NCc1ccccn1 — higher, 4.15%
- O=C(Nc1ccc(Cl)cn1)c1cccc(F)c1 — lower, 1.17%
- CCCn1c(C(O)c2ccc3c(c2)OCO3)nc2ccccc21 (stereo not given) — lower, 0.88%
- COc1ccc(-n2nc3c(c2NC(=O)c2ccc(Br)cc2)CS(=O)C3)cc1 (stereo not given) — higher, 2.87%
- CC1CCCCN1c1nnc(NC(=O)Cn2c(=O)oc3ccccc32)s1 (stereo not given) — higher, 4.48%
- Cc1ncc(CO)c2cc(S(=O)(=O)c3ccc(F)cc3)c(=O)oc12 — lower, 1.42%
- COc1ccc(C/C(N)=N/n2cnnc2)cc1 — higher, 3.02%
- Cc1cc(C)cc(N(CC(=O)N2CCN(Cc3ccccc3)CC2)S(=O)(=O)c2c(C)noc2C)c1 — higher, 3.45%
- COc1ccccc1NC(=O)Cn1cnc2c(oc3ccccc32)c1=O — lower, -1.27%
- O=C1CCCC2=C1C1(O)C(=O)c3ccccc3C1(O)O2 (stereo not given) — lower, 1.91%
- Cc1cc(C)c(NC(=O)C(C)(C)C)c(Cl)c1 — lower, 1.23%
- Cc1c(NC(=O)Oc2ccccc2)sc(=S)n1C — lower, 0.99%
- O=C(c1ccc(CN2CCOCC2)cc1)N1CCN(Cc2ccccc2)CC1 — higher, 12.1%
- Cc1cccc(N(C)c2cc(C)nc3ncnn23)c1 — higher, 4.73%
- Cc1oc2cc(O)ccc2c(=O)c1N1C(=O)c2ccccc2C1=O — lower, 1.15%
- Cc1ccc(C2CC(c3ccc(F)cc3)Nc3nc(N)nn32)cc1 (stereo not given) — higher, 2.86%
- CCOC(=O)c1c(C)n(C)c2cc(Br)c(C(=O)OC)cc12 — higher, 7.11%
- COc1ccc(N(CC(=O)NCc2ccco2)S(=O)(=O)c2c(C)nn(C)c2C)cc1 — lower, 0.73%
- CC1CCC(NC(=O)CC2Oc3ccccc3NC2=O)CC1 (stereo not given) — higher, 5.77%
- COc1ccccc1N1CCN(C(=O)c2cc3cc(Br)ccc3oc2=O)CC1 — lower, 1.96%
- O=C(NC1CCCCCC1)C1CCN(S(=O)(=O)c2cccc3cccnc23)CC1 — lower, 1.35%
- COc1ccc(OC)c(CCNC(=O)C2CCN(c3nnc(-n4cccc4)s3)CC2)c1 — higher, 7.35%
- CN1C(=O)C(O)(CC(=O)c2cccnc2)c2ccccc21 (stereo not given) — lower, 1.88%
- COc1ccc(C2C(C(=O)NCC3CCCO3)c3cc(OC)c(OC)cc3C(=O)N2C)cc1OC (stereo not given) — lower, 0.94%
- Cc1cc(OCC(=O)Nc2cc(-c3nn4c(C)nnc4s3)ccc2C)ccc1Cl — higher, 6.32%
- Cc1ccccc1-n1c(Cn2c(=O)sc3ccccc32)nnc1SCC(=O)Nc1nccs1 — higher, 5.86%
- CN=C1SC(CC(=O)Nc2ccccc2F)C(=O)N1C (stereo not given) — lower, 1.28%
- CCSc1nnc(NC(=O)CSc2nc3c(c(=O)n2CCOC)SC(C)C3)s1 (stereo not given) — higher, 7.38%
- CCCc1cc(=O)oc2cc3occ(C)c3cc12 — higher, 4.79%
- COc1ccc(OC)c(CN2CCN(c3ccccc3OC)CC2)c1 — higher, 5.18%
- CC(C)(C)OC(=O)N1CCC(C(N)=O)CC1 — lower, 0.06%
- CC1=C(C(N)=O)C(c2ccccn2)n2nc(SCc3ccccc3Cl)nc2N1 (stereo not given) — lower, 0.26%
- COc1cc(C2NC(=O)NC(C)=C2C(=O)OC2CCCCC2)cc(Br)c1O (stereo not given) — higher, 8.82%
- CC1CCCN(C(=O)c2ccc3c(c2)C(=O)N(CCC2=CCCCC2)C3=O)C1 (stereo not given) — higher, 3.27%
- COc1ccc(N2CSC3=C(C#N)C(c4cccc(OC)c4OC)CC(=O)N3C2)cc1 (stereo not given) — higher, 3.83%
- COC(=O)C1C2C=CC3(CN(C(C)C)C(=O)C13)O2 (stereo not given) — lower, 1.89%
